Data reported in PubChem BioAssay (Tox21).
Inconclusive results are not listed. Activity calls are given as the source filed them. Unless noted, calls follow the shape of the dose curve; as a rule, active = well fitted curve in the direction sought with a large enough effect in the repeat runs; inconclusive = weak or mixed curves; inactive = no such curve, though single readings can be large; an effect the other way counts as inactive or inconclusive.

Tests used:
[1] = qHTS assay to identify small molecule antagonists of the vitamin D receptor (VDR) signaling pathway - cell viability counter screen (AID 743225); also: nearly all actives have a fitted effect of over 50% in size
Outline: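 Cells (VDR-UAS-bla HEK 293T) are plated, rested 4 h at 37C, dosed with compound and 3 nM final 1-alpha,25-dihydroxy vitamin D3, and incubated 16 h. Viability is taken from CellTiter-Glo luminescence in the reporter wells.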

[2] = qHTS assay to identify small molecule agonists of the NFkB signaling pathway (AID 1159509; active = well fitted curve in the direction sought with a large enough effect in the signal ratio in the repeat runs, not every such curve was filed as active; the % refers to the signal ratio)
Outline: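 NFkB-bla ME-180 cells carry a beta-lactamase reporter under an NF-kB response element. They were plated overnight, then exposed to compounds for 5 h at 37 C. Read-out is LiveBLAzer FRET after 1.5 hr at room temperature (405 nm excitation; 460/530 nm emission).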

[3] = qHTS assay to identify small molecule agonists of the NFkB signaling pathway - cell viability counter screen (AID 1159515; calls by dose curve; also: nearly all actives have a fitted effect of over 55% in size)
Outline: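 NFkB-bla ME-180 cells, 2,000/well, were plated overnight at 37 C, 5% CO2, then exposed to compounds in DMSO for 5 hr. After the bla FRET read, CellTiter-Glo was added to the same wells; luminescence was read after 30 min at room temperature.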

[4] = qHTS assay to identify small molecule agonists of the endoplasmic reticulum stress response signaling pathway - cell viability counter screen (AID 1159517; calls by dose curve; also: nearly all actives have a fitted effect of over 50% in size)
Outline: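 ESRE-bla HeLa cells, 1,500 per well, seeded overnight then treated with compounds for 5 hr at 37 C. After the beta-lactamase read, viability in the same wells is measured by CellTiter-Glo luminescence after 30 min at room temperature.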

[5] = qHTS assay to identify small molecule antagonists of the retinoid-related orphan receptor gamma (ROR-gamma) signaling pathway - cell viability counter screen (AID 1159520); also: nearly all actives have a fitted effect of over 50% in size
Outline: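 Tet-on ROR gamma CHO cells were given compounds for 2 hr, then doxycycline hyclate at 1 uM final, and incubated 16 hr at 37 C. Viability was measured as ATP content by CellTiter-Glo luminescence.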

[6] = molecular target: Nuclear receptor ROR-gamma (Homo sapiens) (UniProt P51449); experiment: qHTS assay to identify small molecule antagonists of the retinoid-related orphan receptor gamma (ROR-gamma) signaling pathway (AID 1159521;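 also: CHO cells with doxycycline inducible ROR-gamma driving an RORE luciferase reporter; top concentration of the series differs between compounds; nearly all actives have a fitted effect of over 50% in size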)
Outline: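 RORγ antagonism is scored from reduced reporter luminescence in Tet-on CHO cells. Induction used 1 uM final doxycycline hyclate for 16 h at 37 C, following a 2 h compound exposure.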

[7] = qHTS assay to identify small molecule agonists of the AP-1 signaling pathway - cell viability counter screen (AID 1159525; calls by dose curve; also: nearly all actives have a fitted effect of over 55% in size)
Outline: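 AP-1-bla ME-180 cells in Opti-MEM with 0.5% dialyzed FBS, compound exposure 5 h at 37 C in 15-point titration. Viability read in the same wells as ATP content by CellTiter-Glo luminescence, normalised to tetra-n-octylammonium bromide and DMSO controls.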

[8] = qHTS assay to identify small molecule agonists of the AP-1 signaling pathway (AID 1159526; calls by dose curve)
[9] = molecular target: Retinoic acid receptor RXR-alpha (Homo sapiens) (UniProt P19793); experiment: qHTS assay to identify small molecule agonists of the RXR signaling pathway (AID 1159527; calls by dose curve; also: nearly all actives have a fitted effect of over 35% in size)
Chain of Retinoic acid receptor RXR-alpha (Homo sapiens) (P19793 whole entry, looked up): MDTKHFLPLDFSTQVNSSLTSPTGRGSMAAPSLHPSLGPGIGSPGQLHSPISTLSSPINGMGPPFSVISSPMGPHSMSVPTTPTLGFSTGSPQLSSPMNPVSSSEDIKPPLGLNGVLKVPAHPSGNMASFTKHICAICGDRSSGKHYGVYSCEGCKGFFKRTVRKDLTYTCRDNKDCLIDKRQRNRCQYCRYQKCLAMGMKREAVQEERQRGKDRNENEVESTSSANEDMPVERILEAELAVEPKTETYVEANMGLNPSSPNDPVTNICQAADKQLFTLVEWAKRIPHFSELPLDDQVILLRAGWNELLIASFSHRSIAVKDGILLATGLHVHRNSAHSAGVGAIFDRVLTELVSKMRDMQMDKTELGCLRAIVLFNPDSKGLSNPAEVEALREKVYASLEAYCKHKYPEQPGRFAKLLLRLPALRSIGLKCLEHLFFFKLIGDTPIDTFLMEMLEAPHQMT
Outline: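 qHTS of the Tox21 10K library in GeneBLAzer RXR-alpha HEK 293T cells carrying a beta-lactamase reporter […]; 16 hr treatment, 9-cis retinoic acid as agonist control, FRET read-out.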

[10] = qHTS assay to identify small molecule agonists of the RXR signaling pathway - cell viability counter screen (AID 1159529); also: nearly all actives have a fitted effect of over 50% in size
Outline: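 Cell viability is measured by CellTiter-Glo luminescence, 30 min at room temperature, in wells already read for beta-lactamase. Engineered HEK 293T cells (RXR-alpha-UAS-bla) are dosed 16 hr at 37 C. Tetraoctyl ammonium bromide serves as positive control.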

[11] = qHTS assay to identify small molecule antagonists of the retinoid acid receptor (RAR) signaling pathway - cell viability counter screen (AID 1159551); also: nearly all actives have a fitted effect of over 35% in size
Outline: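 C3RL4 cells were seeded overnight at 37 C, then treated with compounds plus 1 uM (final) retinol for 6 h at 37 C. Viability was read as ATP by CellTiter-Glo luminescence after 30 min at room temperature.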

[12] = qHTS assay to identify small molecule antagonists of the retinoic acid receptor (RAR) signaling pathway (AID 1159552; also: nearly all actives have a fitted effect of over 50% in size)
Outline: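 Quantitative HTS in C3RL4 RARE-luciferase reporter cells. Compounds were added with 1 uM (final) retinol; luminescence was read after 6 hr.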

[13] = qHTS assay to identify small molecule antagonists of the estrogen related receptor (ERR) signaling pathway from Tox21 library - cell viability counter screen (AID 1224834); also: nearly all actives have a fitted effect of over 30% in size
Outline: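 ERR reporter cells were plated 6 h before compound addition, then exposed to test compounds in DMSO for 17.5 h at 37 C. Viability was read as CellTiter-Fluor fluorescence after a 30-minute incubation at 37 C.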

[14] = molecular target: Luciferin 4-monooxygenase (Photinus pyralis) (UniProt P08659); experiment: qHTS assay to identify small molecule inhibitors of firefly luciferase (AID 1224835); also: nearly all actives have a fitted effect of over 25% in size
Chain of Luciferin 4-monooxygenase (Photinus pyralis) (P08659 whole entry, looked up): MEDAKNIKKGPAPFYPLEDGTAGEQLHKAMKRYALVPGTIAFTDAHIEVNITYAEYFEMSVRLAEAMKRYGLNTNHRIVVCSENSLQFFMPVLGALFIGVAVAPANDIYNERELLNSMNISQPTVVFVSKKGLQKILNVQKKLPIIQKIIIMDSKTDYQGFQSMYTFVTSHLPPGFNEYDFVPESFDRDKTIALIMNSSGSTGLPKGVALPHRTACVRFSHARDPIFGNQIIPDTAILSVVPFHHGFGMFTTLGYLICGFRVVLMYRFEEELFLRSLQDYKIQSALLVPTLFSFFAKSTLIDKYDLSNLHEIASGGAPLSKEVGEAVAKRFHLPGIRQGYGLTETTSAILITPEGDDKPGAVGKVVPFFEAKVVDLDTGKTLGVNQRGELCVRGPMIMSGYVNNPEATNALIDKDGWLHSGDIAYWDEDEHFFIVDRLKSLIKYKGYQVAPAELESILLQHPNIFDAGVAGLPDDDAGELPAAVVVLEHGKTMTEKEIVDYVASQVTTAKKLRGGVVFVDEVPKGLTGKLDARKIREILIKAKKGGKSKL
Outline: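 Biochemical qHTS: compounds run as interplate titrations against purified firefly enzyme, with D-luciferin and ATP each at its KM concentration. Light output recorded by CCD imaging.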

[15] = qHTS assay to identify small molecule antagonists of the constitutive androstane receptor (CAR) signaling pathway - cell viability counter screen (AID 1224837); also: nearly all actives have a fitted effect of over 45% in size
Outline: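 HepG2 cells stably expressing hCAR and a CYP2B6-2.2kb reporter were plated and pre-incubated 4 hr at 37 C/5% CO2, then given compounds at 15 concentrations plus 50 nM CITCO (final). After 23 hr, viability was read by CellTiter-Fluor fluorescence.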

[16] = qHTS assay to identify small molecule agonists of the retinoic acid receptor (RAR) signaling pathway (AID 1159553); conditions: C3RL4 RARE luciferase reporter, agonist, 6 h; activation: at 73.3 µM (top of the series) unless noted
Outline: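 C3RL4 cells carrying a RARE luciferase reporter were plated overnight at 37 C, then exposed to compounds in DMSO for 6 hr at 37 C and 5% CO2. Luminescence was read 30 min after luciferase reagent addition at room temperature.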

[17] = qHTS assay to identify small molecule agonists of the constitutive androstane receptor (CAR) signaling pathway - cell viability counter screen (AID 1224836); also: nearly all actives have a fitted effect of over 45% in size
Outline: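 Counter screen multiplexed with the CAR reporter readout: HepG2 cells co-transfected with hCAR and the CYP2B6-2.2kb construct receive a 15-concentration compound series and 0.75 uM PK11195 (final), then CellTiter-Fluor fluorescence is read after 23 h.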

[18] = qHTS assay to identify small molecule agonists of the endoplasmic reticulum stress response signaling pathway (AID 1159516; active = well fitted activation curve with a large enough effect in the signal ratio in the repeat runs, not every such curve was filed as active; the % refers to the signal ratio)
Outline: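 CellSensor ESRE-bla HeLa cells, carrying a beta-lactamase reporter driven by the ER stress response element, were plated overnight and exposed to compounds for 5 hr at 37 C. Reporter activity was read as FRET substrate fluorescence after 2 hr at room temperature.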

[19] = qHTS assay to identify small molecule antagonists of the estrogen related receptor (ERR) signaling pathway - cell viability counter screen (AID 1224818);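 also: viability measured after 17.5 h of compound exposure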
Outline: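 ERR reporter cells plated 6 h at 37 C/5% CO2, then compounds in DMSO pin-transferred and incubated 17.5 h at 37 C. Viability read as CellTiter-Fluor fluorescence after 30 min at 37 C.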

[20] = qHTS assay to identify small molecule antagonists of the estrogen related receptor signaling pathway with the pleiotropic PPARgamma coactivator (PGC) cell viability counter screen (AID 1224822)
Outline: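 PGC/ERR cells were seeded at 2,000 cells/well, rested 6 h at 37 C/5% CO2, then given compounds in DMSO by pin tool and incubated 17.5 h at 37 C. Viability came from CellTiter-Fluor fluorescence after 30 min.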

Measured: Potency

C1CC2OC2CC1C1CO1 (stereo unspecified)
not listed: [16] | [17] | [18] | [19] | [20]
inactive: all other assays above

Nc1ccc(Cc2ccc(N)cc2)cc1
not listed: [18] | [19] | [20]
inactive: all other assays above

NCC(O)c1ccc(O)cc1 (stereo unspecified)
not listed: [2] | [16] | [17]
inactive: all other assays above

CC1C=[C-]C=C1.[C-]#[O+].[C-]#[O+].[C-]#[O+].[Mn]
not listed: [18] | [19] | [20]
inactive: all other assays above

Nc1c(Cl)c(Cl)nc(C(=O)O)c1Cl
not listed: [9] | [12] | [16] | [17] | [18] | [19] | [20]
inactive: all other assays above

CC(C)N1C(=O)c2ccccc2NS1(=O)=O
not listed: [2] | [16] | [19] | [20]
inactive: all other assays above

Cc1cc(-c2cc(C)c(N)c(C)c2)cc(C)c1N
not listed: [18] | [19] | [20]
inactive: all other assays above

CN(C)N=O
not listed: [16] | [17] | [18] | [19] | [20]
inactive: all other assays above

CCOP(=S)(OCC)Oc1cnc2ccccc2n1
not listed: [6] | [9] | [16] | [18] | [19] | [20]
inactive: all other assays above
